# Residue numbers refer to the chain shown, from its start.
# Experiments:
# Assay in all cases: yeast three-hybrid, YBZ-1, SC-Leu-His + 0.5 mM 3-AT, 4 days
# Details in all cases: tags: N-Gal4 AD-HA kept; label: inside an RPR1-promoter hybrid RNA with tandem MS2 sites; ssRNA
# PUM1 PUF domain R7-RSR = PUM1 PUF domain R7-RSR (Homo sapiens, UniProt Q14671 828-1176, S1079R;N1080S;E1083R)
# In short: (§1)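 The interaction score is the log change in variant frequency from input to selection. Scores were computed in log2 with a pseudocount of 1 for absent variants, using Illumina sequencing of PCR-amplified repeat regions. The input came from four days on SC-Leu and the selection from four days on SC-Leu-His + 0.5 mM 3-AT. The cells were strain YBZ-1 (LexA–MS2 coat fusion, HIS3 reporter) co-expressing Pumilio-1 PUF domain libraries and matching RNA elements from a centromeric plasmid.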
# PUM1 PUF domain R1-YRR = PUM1 PUF domain R1-YRR (Homo sapiens, UniProt Q14671 828-1176, S863Y;Q867R)
# In short: as §1
# PUM1 PUF domain R5-LYG = PUM1 PUF domain R5-LYG (Homo sapiens, UniProt Q14671 828-1176, C1007L;R1008Y;Q1011G)
# In short: as §1
# PUM1 PUF domain R5-KHL = PUM1 PUF domain R5-KHL (Homo sapiens, UniProt Q14671 828-1176, C1007K;R1008H;Q1011L)
# In short: as §1
# PUM1 PUF domain R5-WHC = PUM1 PUF domain R5-WHC (Homo sapiens, UniProt Q14671 828-1176, C1007W;R1008H;Q1011C)
# In short: as §1
# PUM1 PUF domain R5-FHT = PUM1 PUF domain R5-FHT (Homo sapiens, UniProt Q14671 828-1176, C1007F;R1008H;Q1011T)
# In short: as §1
# PUM1 PUF domain R3-LFT = PUM1 PUF domain R3-LFT (Homo sapiens, UniProt Q14671 828-1176, C935L;R936F;Q939T)
# In short: as §1
# PUM1 PUF domain R3-IFV = PUM1 PUF domain R3-IFV (Homo sapiens, UniProt Q14671 828-1176, C935I;R936F;Q939V)
# In short: as §1
# PUM1 PUF domain R3-DHV = PUM1 PUF domain R3-DHV (Homo sapiens, UniProt Q14671 828-1176, C935D;R936H;Q939V)
# In short: as §1
# PUM1 PUF domain R2-KLQ = PUM1 PUF domain R2-KLQ (Homo sapiens, UniProt Q14671 828-1176, N899K;Y900L)
# In short: as §1
# PUM1 PUF domain R8-KFA = PUM1 PUF domain R8-KFA (Homo sapiens, UniProt Q14671 828-1176, N1122K;Y1123F;Q1126A)
# In short: as §1
# PUM1 PUF domain R6-CWR = molecular target: T1, PUM1 PUF domain R6-CWR (Homo sapiens, UniProt Q14671 828-1176, N1043C;Y1044W;Q1047R)
# T1 sequence: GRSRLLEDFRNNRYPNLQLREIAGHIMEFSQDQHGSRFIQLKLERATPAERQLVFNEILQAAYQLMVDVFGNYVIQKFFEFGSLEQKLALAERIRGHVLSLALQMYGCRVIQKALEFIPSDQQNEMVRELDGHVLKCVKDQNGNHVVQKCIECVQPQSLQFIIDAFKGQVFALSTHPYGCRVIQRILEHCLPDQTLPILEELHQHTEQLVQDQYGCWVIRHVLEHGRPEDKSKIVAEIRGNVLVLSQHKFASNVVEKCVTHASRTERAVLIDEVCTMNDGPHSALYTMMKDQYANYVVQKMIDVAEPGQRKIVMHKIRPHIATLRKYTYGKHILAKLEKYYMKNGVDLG
# In short: as §1
# PUM1 PUF domain R6-KWR = molecular target: T2, PUM1 PUF domain R6-KWR (Homo sapiens, UniProt Q14671 828-1176, N1043K;Y1044W;Q1047R)
# T2 sequence: T1 sequence with C216K
# In short: as §1
# PUM1 PUF domain R7-QRD = PUM1 PUF domain R7-QRD (Homo sapiens, UniProt Q14671 828-1176, S1079Q;N1080R;E1083D)
# In short: as §1
# PUM1 PUF domain R6-LWV = molecular target: T3, PUM1 PUF domain R6-LWV (Homo sapiens, UniProt Q14671 828-1176, N1043L;Y1044W;Q1047V)
# T3 sequence: T1 sequence with C216L, R220V
# In short: as §1
# PUM1 PUF domain R3-GWI = PUM1 PUF domain R3-GWI (Homo sapiens, UniProt Q14671 828-1176, C935G;R936W;Q939I)
# In short: as §1
# PUM1 PUF domain R1-KVS = PUM1 PUF domain R1-KVS (Homo sapiens, UniProt Q14671 828-1176, S863K;R864V;Q867S)
# In short: as §1
# PUM1 PUF domain R4-DYN = PUM1 PUF domain R4-DYN (Homo sapiens, UniProt Q14671 828-1176, N971D;H972Y;Q975N)
# In short: as §1
# PUM1 PUF domain R3-RQG = PUM1 PUF domain R3-RQG (Homo sapiens, UniProt Q14671 828-1176, C935R;R936Q;Q939G)
# In short: as §1
# PUM1 PUF domain R1-KWE = PUM1 PUF domain R1-KWE (Homo sapiens, UniProt Q14671 828-1176, S863K;R864W;Q867E)
# In short: as §1
# Chain of PUM1 PUF domain R1-YRR (Q14671 828-1176 S863Y/Q867R): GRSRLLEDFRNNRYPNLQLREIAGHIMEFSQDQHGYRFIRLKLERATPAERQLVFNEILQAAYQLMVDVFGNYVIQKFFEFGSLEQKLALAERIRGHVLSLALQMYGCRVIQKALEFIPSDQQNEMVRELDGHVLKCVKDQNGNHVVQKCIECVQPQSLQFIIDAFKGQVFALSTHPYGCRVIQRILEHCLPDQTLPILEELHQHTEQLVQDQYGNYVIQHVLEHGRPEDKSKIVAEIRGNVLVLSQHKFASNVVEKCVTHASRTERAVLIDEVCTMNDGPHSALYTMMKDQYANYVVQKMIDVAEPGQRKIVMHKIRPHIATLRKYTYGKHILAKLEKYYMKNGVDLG
sequence,measurement,setting,value
GGCUAGAACUAGUGGAUCCCCCGGCGCCCGGCGGCUCGAGCCCGGGUAAGUCUAAAUAGUCUGCAUGCCGCCGGGCGCCAUGCCUGCAGGUCGACUCUAGAAAACAUG,binding signal,PUM1 PUF domain R7-RSR,3.42 log2 enrichment (interaction score)
GGCUAGAACUAGUGGAUCCCCCGGCGCCCGGCGGCUCGAGCCCGGGUAAGUGUAAAUGGUCUGCAUGCCGCCGGGCGCCAUGCCUGCAGGUCGACUCUAGAAAACAUG,binding signal,PUM1 PUF domain R1-YRR,4.42 log2 enrichment (interaction score)
GGCUAGAACUAGUGGAUCCCCCGGCGCCCGGCGGCUCGAGCCCGGGUAAGUGUUAAUAGUCUGCAUGCCGCCGGGCGCCAUGCCUGCAGGUCGACUCUAGAAAACAUG,binding signal,PUM1 PUF domain R5-LYG,2.42 log2 enrichment (interaction score)
same,binding signal,PUM1 PUF domain R5-KHL,5.83 log2 enrichment (interaction score)
GGCUAGAACUAGUGGAUCCCCCGGCGCCCGGCGGCUCGAGCCCGGGUAAGUGUCAAUAGUCUGCAUGCCGCCGGGCGCCAUGCCUGCAGGUCGACUCUAGAAAACAUG,binding signal,PUM1 PUF domain R5-WHC,3.6 log2 enrichment (interaction score)
same,binding signal,PUM1 PUF domain R5-FHT,2.81 log2 enrichment (interaction score)
GGCUAGAACUAGUGGAUCCCCCGGCGCCCGGCGGCUCGAGCCCGGGUAAGUGUAAGUAGUCUGCAUGCCGCCGGGCGCCAUGCCUGCAGGUCGACUCUAGAAAACAUG,binding signal,PUM1 PUF domain R3-LFT,6.89 log2 enrichment (interaction score)
same,binding signal,PUM1 PUF domain R3-IFV,3.32 log2 enrichment (interaction score)
same,binding signal,PUM1 PUF domain R3-DHV,1.77 log2 enrichment (interaction score)
GGCUAGAACUAGUGGAUCCCCCGGCGCCCGGCGGCUCGAGCCCGGGUAAGUGUAAAGAGUCUGCAUGCCGCCGGGCGCCAUGCCUGCAGGUCGACUCUAGAAAACAUG,binding signal,PUM1 PUF domain R2-KLQ,3.21 log2 enrichment (interaction score)
GGCUAGAACUAGUGGAUCCCCCGGCGCCCGGCGGCUCGAGCCCGGGUAAGUUUAAAUAGUCUGCAUGCCGCCGGGCGCCAUGCCUGCAGGUCGACUCUAGAAAACAUG,binding signal,PUM1 PUF domain R7-RSR,4.84 log2 enrichment (interaction score)
GGCUAGAACUAGUGGAUCCCCCGGCGCCCGGCGGCUCGAGCCCGGGUAAGCGUAAAUAGUCUGCAUGCCGCCGGGCGCCAUGCCUGCAGGUCGACUCUAGAAAACAUG,binding signal,PUM1 PUF domain R8-KFA,6.97 log2 enrichment (interaction score)
GGCUAGAACUAGUGGAUCCCCCGGCGCCCGGCGGCUCGAGCCCGGGUAAGUGUAAAUAGUCUGCAUGCCGCCGGGCGCCAUGCCUGCAGGUCGACUCUAGAAAACAUG,binding signal,PUM1 PUF domain R8-KFA,4.75 log2 enrichment (interaction score)
same,binding signal,PUM1 PUF domain R5-LYG,3.46 log2 enrichment (interaction score)
same,binding signal,PUM1 PUF domain R6-CWR,5.42 log2 enrichment (interaction score)
same,binding signal,PUM1 PUF domain R3-IFV,4.8 log2 enrichment (interaction score)
same,binding signal,PUM1 PUF domain R3-DHV,4.2 log2 enrichment (interaction score)
same,binding signal,PUM1 PUF domain R6-KWR,6.69 log2 enrichment (interaction score)
same,binding signal,PUM1 PUF domain R7-QRD,2.72 log2 enrichment (interaction score)
same,binding signal,PUM1 PUF domain R6-LWV,3.67 log2 enrichment (interaction score)
same,binding signal,PUM1 PUF domain R3-GWI,2.68 log2 enrichment (interaction score)
GGCUAGAACUAGUGGAUCCCCCGGCGCCCGGCGGCUCGAGCCCGGGUAAGUGUAAAUUGUCUGCAUGCCGCCGGGCGCCAUGCCUGCAGGUCGACUCUAGAAAACAUG,binding signal,PUM1 PUF domain R1-KVS,4.64 log2 enrichment (interaction score)
same,binding signal,PUM1 PUF domain R1-YRR,8.31 log2 enrichment (interaction score)
GGCUAGAACUAGUGGAUCCCCCGGCGCCCGGCGGCUCGAGCCCGGGUAAGUGUAUAUAGUCUGCAUGCCGCCGGGCGCCAUGCCUGCAGGUCGACUCUAGAAAACAUG,binding signal,PUM1 PUF domain R4-DYN,5.22 log2 enrichment (interaction score)
GGCUAGAACUAGUGGAUCCCCCGGCGCCCGGCGGCUCGAGCCCGGGUAAGUGUAAUUAGUCUGCAUGCCGCCGGGCGCCAUGCCUGCAGGUCGACUCUAGAAAACAUG,binding signal,PUM1 PUF domain R3-LFT,5.16 log2 enrichment (interaction score)
same,binding signal,PUM1 PUF domain R3-IFV,4.5 log2 enrichment (interaction score)
same,binding signal,PUM1 PUF domain R3-RQG,4.14 log2 enrichment (interaction score)
GGCUAGAACUAGUGGAUCCCCCGGCGCCCGGCGGCUCGAGCCCGGGUAAGUGAAAAUAGUCUGCAUGCCGCCGGGCGCCAUGCCUGCAGGUCGACUCUAGAAAACAUG,binding signal,PUM1 PUF domain R6-LWV,2.8 log2 enrichment (interaction score)
GGCUAGAACUAGUGGAUCCCCCGGCGCCCGGCGGCUCGAGCCCGGGUAAGUGUAAAUCGUCUGCAUGCCGCCGGGCGCCAUGCCUGCAGGUCGACUCUAGAAAACAUG,binding signal,PUM1 PUF domain R1-KVS,5.01 log2 enrichment (interaction score)
same,binding signal,PUM1 PUF domain R1-KWE,4.74 log2 enrichment (interaction score)
same,binding signal,PUM1 PUF domain R1-YRR,7.93 log2 enrichment (interaction score)

# Source: PMC8384837, “Expanding the binding specificity for RNA recognition by a PUF domain”
